PubChem BioAssay (Tox21)
Where “and” joins values, the source holds several entries; their conditions need not be identical. Equal entries are not always repeated. Records with an inconclusive call do not appear. Where a call stands in place of a potency, no number is given. Calls of active or inactive are those of the source. Unless noted, calls come from the whole dose curve; as a rule, active = well fitted curve in the direction sought with a large enough effect in the repeat runs; inconclusive = weak or mixed curves; inactive = no such curve, though single readings can be large; an effect the other way counts as inactive or inconclusive.

Legend:
[1] = qHTS assay to identify small molecule antagonists of the glucocorticoid receptor (GR) signaling pathway - cell viability counter screen (AID 720693); note: nearly all actives have a fitted effect of over 55% in size
[2] = qHTS assay for identifying genotoxic compounds that show differential cytotoxicity against isogenic chicken DT40 cell lines with known DNA damage response pathways - wild type cell line (AID 743012); note: nearly all actives have a fitted effect of over 60% in size; note: potency is the fitted concentration of half-maximal effect
Method in brief: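 Wild-type DT40 cells (300/well) exposed to compounds for 40 hours at 37 C/5% CO2. Viability read by CellTiter-Glo luminescence after 30 min at room temperature.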

[3] = qHTS assay for identifying genotoxic compounds that show differential cytotoxicity against isogenic chicken DT40 cell lines with known DNA damage response pathways - Rad54/Ku70 mutant cell line (AID 743015); note: nearly all actives have a fitted effect of over 60% in size; note: potency is the fitted concentration of half-maximal effect
[4] = qHTS assay to identify small molecule antagonists of the androgen receptor (AR) signaling pathway - cell viability counter screen (AID 743033; note: nearly all actives have a fitted effect of over 45% in size; note: potency is the fitted concentration of half-maximal effect)
[5] = qHTS assay to identify small molecule antagonists of the androgen receptor (AR) signaling pathway using the MDA cell line - cell viability counter screen (AID 743041; note: nearly all actives have a fitted effect of over 45% in size; note: potency is the fitted concentration of half-maximal effect)
Method in brief: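 Viability counter screen run alongside the AR antagonist reporter: cells seeded 5 h before compound, R1881 added, 16 h incubation at 37C without CO2, fluorescent CellTiter-Fluor signal quantified.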

[6] = qHTS assay to identify small molecule antagonists of the thyroid receptor (TR) signaling pathway (AID 743065); note: nearly all actives have a fitted effect of over 55% in size; note: potency is the fitted concentration of half-maximal effect
Method in brief: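 GH3.TRE-Luc rat pituitary cells carrying two TR response elements driving luciferase were plated for 4 h, given compound plus 1 nM T3 (final), and incubated 23.5 h at 37 C. ONE-Glo luminescence measured reporter inhibition; CellTiter-Fluor fluorescence tracked cytotoxicity.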

[7] = test system: thyroid hormone receptor (rat, GH3 cells); test: qHTS assay to identify small molecule agonists of the thyroid receptor (TR) signaling pathway (AID 743066; calls by dose curve)
[8] = qHTS assay to identify small molecule antagonists of the estrogen receptor alpha (ER-alpha) signaling pathway - cell viability counter screen (AID 743074; calls by dose curve;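 note: HEK293 cells carrying ER-alpha-UAS-bla reporter stimulated with 17beta-estradiol; nearly all actives have a fitted effect of over 45% in size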)
[9] = qHTS assay to identify small molecule antagonists of the estrogen receptor alpha (ER-alpha) signaling pathway using the BG1 cell line - cell viability counter screen (AID 743081);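 note: compound given together with 17beta-estradiol as the ER stimulus; nearly all actives have a fitted effect of over 45% in size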; note: potency is the fitted concentration of half-maximal effect
Aromatase (Homo sapiens) = Aromatase (Homo sapiens) (UniProt P11511); test: qHTS assay to identify aromatase inhibitors (AID 743083); note: series mostly up to about 70 µM; nearly all actives have a fitted effect of over 55% in size
Sequence of Aromatase (Homo sapiens) (P11511 whole entry, looked up): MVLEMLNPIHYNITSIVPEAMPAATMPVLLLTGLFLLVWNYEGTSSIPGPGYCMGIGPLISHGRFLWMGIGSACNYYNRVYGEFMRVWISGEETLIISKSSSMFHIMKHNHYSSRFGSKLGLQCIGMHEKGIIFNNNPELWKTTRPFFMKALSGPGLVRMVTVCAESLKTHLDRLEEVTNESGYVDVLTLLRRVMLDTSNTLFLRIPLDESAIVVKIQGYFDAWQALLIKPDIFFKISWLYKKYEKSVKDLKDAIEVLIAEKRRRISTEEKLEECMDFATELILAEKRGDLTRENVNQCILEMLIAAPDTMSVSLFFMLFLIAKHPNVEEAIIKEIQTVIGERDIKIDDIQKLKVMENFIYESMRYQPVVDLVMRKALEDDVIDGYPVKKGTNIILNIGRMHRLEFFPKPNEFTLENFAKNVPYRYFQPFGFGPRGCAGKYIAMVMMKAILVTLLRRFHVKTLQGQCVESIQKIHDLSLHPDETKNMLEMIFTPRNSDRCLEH

[10] = target: Estrogen receptor (Homo sapiens) (UniProt P03372); test: qHTS assay to identify small molecule antagonists of the estrogen receptor alpha (ER-alpha) signaling pathway (AID 743069; active = well fitted curve in the direction sought with a large enough effect in the signal ratio in the repeat runs, not every such curve was filed as active; the % refers to the signal ratio)
Sequence of Estrogen receptor (Homo sapiens) (P03372 whole entry, looked up): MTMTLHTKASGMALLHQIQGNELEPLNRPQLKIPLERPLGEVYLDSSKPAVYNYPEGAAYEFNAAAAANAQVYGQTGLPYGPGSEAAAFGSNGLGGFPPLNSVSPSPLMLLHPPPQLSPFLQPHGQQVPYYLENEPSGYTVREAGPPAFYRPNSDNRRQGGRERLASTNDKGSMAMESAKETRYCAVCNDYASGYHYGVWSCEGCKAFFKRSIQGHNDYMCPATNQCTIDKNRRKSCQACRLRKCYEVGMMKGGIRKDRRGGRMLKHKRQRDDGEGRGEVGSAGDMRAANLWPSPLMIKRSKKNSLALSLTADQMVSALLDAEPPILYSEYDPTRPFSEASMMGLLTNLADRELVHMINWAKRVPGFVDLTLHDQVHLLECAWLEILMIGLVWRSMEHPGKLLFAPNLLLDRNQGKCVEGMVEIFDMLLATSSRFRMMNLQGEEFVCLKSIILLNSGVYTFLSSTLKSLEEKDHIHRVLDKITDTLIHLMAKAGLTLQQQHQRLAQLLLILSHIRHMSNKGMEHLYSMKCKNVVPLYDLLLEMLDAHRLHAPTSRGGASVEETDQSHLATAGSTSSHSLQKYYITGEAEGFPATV
Method in brief: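 Estradiol-stimulated ER-alpha-UAS-bla HEK293 cells, 18 hr compound exposure at 37C. LiveBLAzer B/G substrate, 2 hr RT, fluorescence read.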

[11] = target: Estrogen receptor (Homo sapiens) (UniProt P03372); test: qHTS assay to identify small molecule agonists of the estrogen receptor alpha (ER-alpha) signaling pathway (AID 743075; calls by dose curve;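 note: HEK293 GripTite cells with ER-alpha and UAS-driven beta-lactamase reporter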)
[12] = target: Estrogen receptor (Homo sapiens) (UniProt P03372); test: qHTS assay to identify small molecule agonists of the estrogen receptor alpha (ER-alpha) signaling pathway using the BG1 cell line (AID 743079); note: nearly all actives have a fitted effect of over 20% in size
[13] = qHTS assay to identify small molecule antagonists of the estrogen receptor alpha (ER-alpha) signaling pathway using the BG1 cell line (AID 743080; calls by dose curve;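 note: BG1 cells stimulated with 17beta-estradiol alongside compound; series mostly up to about 70 µM; nearly all actives have a fitted effect of over 25% in size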)
Method in brief: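 Luminescence from a 4×ERE-luciferase reporter in BG1-Luc-4E2 cells served as read-out. Cells, pre-cultured 5 days in stripped-serum phenol-red-free medium, were exposed to compound with 17beta-estradiol co-stimulation for 21.5 h at 37 C.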

[14] = qHTS assay for identifying genotoxic compounds that show differential cytotoxicity against isogenic chicken DT40 cell lines with known DNA damage response pathways - Rev3 mutant cell line (AID 743014); note: nearly all actives have a fitted effect of over 55% in size; note: potency is the fitted concentration of half-maximal effect
[15] = qHTS assay to identify small molecule antagonists of the thyroid receptor (TR) signaling pathway - cell viability counter screen (AID 743064); note: nearly all actives have a fitted effect of over 50% in size; note: potency is the fitted concentration of half-maximal effect
Method in brief: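 Same-well viability check: GH3.TRE-Luc cells stimulated with 1 nM T3 alongside test compound for 23.5 h, followed by CellTiter-Fluor fluorescence.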

[16] = target: Androgen receptor (Homo sapiens) (UniProt P10275); test: qHTS assay to identify small molecule antagonists of the androgen receptor (AR) signaling pathway (AID 743035; active = well fitted inhibition curve with a large enough effect in the signal ratio in the repeat runs, not every such curve was filed as active; the % refers to the signal ratio)
Sequence of Androgen receptor (Homo sapiens) (P10275 whole entry, looked up): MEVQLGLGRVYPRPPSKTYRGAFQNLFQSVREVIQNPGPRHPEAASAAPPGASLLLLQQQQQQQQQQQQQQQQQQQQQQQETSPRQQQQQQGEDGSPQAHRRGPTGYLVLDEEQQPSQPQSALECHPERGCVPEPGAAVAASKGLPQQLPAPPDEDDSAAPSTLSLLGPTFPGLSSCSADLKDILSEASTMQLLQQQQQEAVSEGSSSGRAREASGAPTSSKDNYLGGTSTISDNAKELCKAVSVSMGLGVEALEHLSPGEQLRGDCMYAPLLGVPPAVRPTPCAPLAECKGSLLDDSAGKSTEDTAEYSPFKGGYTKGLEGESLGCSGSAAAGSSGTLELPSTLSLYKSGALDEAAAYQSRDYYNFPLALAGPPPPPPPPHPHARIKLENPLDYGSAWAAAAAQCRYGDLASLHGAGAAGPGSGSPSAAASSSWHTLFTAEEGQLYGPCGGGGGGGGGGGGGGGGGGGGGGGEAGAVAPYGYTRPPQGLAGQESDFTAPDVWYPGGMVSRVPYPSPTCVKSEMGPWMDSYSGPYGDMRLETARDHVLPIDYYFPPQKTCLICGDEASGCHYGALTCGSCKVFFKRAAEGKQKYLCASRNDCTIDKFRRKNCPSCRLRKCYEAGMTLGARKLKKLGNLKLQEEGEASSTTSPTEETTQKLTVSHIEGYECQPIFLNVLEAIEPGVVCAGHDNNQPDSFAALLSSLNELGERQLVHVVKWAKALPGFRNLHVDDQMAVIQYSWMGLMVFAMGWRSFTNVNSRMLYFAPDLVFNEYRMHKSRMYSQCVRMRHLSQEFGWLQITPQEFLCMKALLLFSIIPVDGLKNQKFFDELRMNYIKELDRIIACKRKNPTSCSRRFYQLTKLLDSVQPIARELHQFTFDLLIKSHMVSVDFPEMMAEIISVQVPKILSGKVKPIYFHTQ
Method in brief: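 HEK293 cells stably carrying UAS-beta-lactamase reporter, 2,000/well, given compounds plus R1881 agonist and incubated 16 h at 37C. LiveBLAzer B/G FRET substrate then added for 2 h at room temperature before fluorescence reading.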

[17] = target: Androgen receptor (Homo sapiens) (UniProt P10275); test: qHTS assay to identify small molecule agonists of the androgen receptor (AR) signaling pathway (AID 743036; active = well fitted activation curve with a large enough effect in the signal ratio in the repeat runs, with a control signal flat, not every such curve was filed as active; the % refers to the signal ratio)
Method in brief: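 Agonist activity was scored by beta-lactamase reporter fluorescence in stably transfected HEK293 cells exposed to compounds for 16 h at 37C and 5% CO2. Substrate loading took 2 h at room temperature.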

[18] = target: Androgen receptor (Homo sapiens) (UniProt P10275); test: qHTS assay to identify small molecule agonists of the androgen receptor (AR) signaling pathway using the MDA cell line (AID 743040; note: nearly all actives have a fitted effect of over 20% in size)
Method in brief: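 Luminescence from ONE-Glo, read after 30 min at room temperature, reflects MMTV-driven luciferase in MDA-kb2 cells (AR- and GR-responsive). Treatment lasted 16 h at 37C, 0% CO2.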

[19] = target: Androgen receptor (Homo sapiens) (UniProt P10275); test: qHTS assay to identify small molecule antagonists of the androgen receptor (AR) signaling pathway using the MDA cell line (AID 743042; note: nearly all actives have a fitted effect of over 55% in size)
Method in brief: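 MDA-kb2 cells (human breast carcinoma, stably carrying an MMTV-luciferase reporter responsive to AR and GR) were plated at 3,000 cells/well and preincubated 5 hr at 37C, then given compound plus R1881 agonist for 16 h. ONE-Glo luminescence was read.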

| Structure (SMILES) | outcome [1] | Potency [2] | Potency [3] | Potency [4] | Potency [5] | Potency [6] | outcome [7] | outcome [8] | Potency [9] | Potency (Aromatase (Homo sapiens)) | outcome [10] | Potency [11] | Potency [12] | outcome [13] | Potency [14] | Potency [15] | outcome [16] | outcome [17] | Potency [18] | Potency [19] |
| --- | --- | --- | --- | --- | --- | --- | --- | --- | --- | --- | --- | --- | --- | --- | --- | --- | --- | --- | --- | --- |
| C1OCOCO1 | inactive | inactive | inactive | inactive | inactive | inactive | inactive | inactive | inactive | inactive |  |  |  |  |  |  |  |  |  |  |
| C/C=C(\C)C#N | inactive | inactive | inactive | inactive | inactive | inactive | inactive | inactive | inactive | inactive | inactive | inactive | inactive | inactive |  |  |  |  |  |  |
| O=C1CCCN1C1CCCCC1 | inactive |  | inactive | inactive | inactive | inactive | inactive | inactive | inactive | inactive | inactive | inactive | inactive |  | inactive | inactive |  |  |  |  |
| CC(=O)Nc1ccc(S(N)(=O)=O)cc1 | inactive |  | inactive | inactive | inactive | inactive | inactive | inactive | inactive | inactive | inactive | inactive | inactive | inactive | inactive | inactive | inactive | inactive | inactive | inactive |
| C[C@@H]1CCN(C(=O)[C@H](CCCN=C(N)N)NS(=O)(=O)c2cccc3c2NC[C@H](C)C3)[C@@H](C(=O)O)C1 | inactive |  | inactive | inactive | inactive | inactive | inactive | inactive | inactive | inactive | inactive | inactive | inactive |  | inactive | inactive |  |  |  |  |
| CCC(=O)OC(C)c1ccccc1 (configuration not stated) | inactive |  | inactive | inactive | inactive | inactive | inactive | inactive | inactive | inactive | inactive | inactive | inactive | inactive | inactive | inactive |  |  |  |  |
| Cc1cccc(C)c1NC(=O)C(C)N (configuration not stated) | inactive | inactive | inactive | inactive | inactive |  |  | inactive | inactive | inactive | inactive | inactive | inactive |  |  |  |  |  |  |  |
| Cc1cccn2c(=O)c(-c3nnn[nH]3)cnc12 | inactive | inactive | inactive | inactive | inactive |  |  | inactive | inactive | inactive | inactive | inactive | inactive | inactive |  |  |  |  |  |  |
| C[C@H]1C[C@@H](O)CC(C)(C)C1 | inactive |  | inactive | inactive | inactive | inactive | inactive | inactive | inactive | inactive |  |  |  |  | inactive | inactive |  |  |  |  |
| O=C1CCCCCCCCCCCN1 | inactive | inactive | inactive | inactive | inactive | inactive | inactive | inactive | inactive | inactive | inactive | inactive | inactive | inactive |  |  |  |  |  |  |
| CN(C)CCCN1c2ccccc2CCc2ccc(Cl)cc21 | inactive |  | 9.44 µM (active) and 7.7 µM (active) | 24.5 µM (active) | 48.6 µM (active) | 13.3 µM (active) and 17.2 µM (active) | inactive | inactive | 54.5 µM (active) | inactive |  |  |  |  | 7.5 µM (active) and 6.86 µM (active) | 10.6 µM (active) and 10.9 µM (active) |  |  |  |  |
| NC(=O)c1ccc([N+](=O)[O-])cc1 | inactive |  | inactive | inactive | inactive | inactive | inactive | inactive | inactive | inactive |  |  |  |  | inactive | inactive |  |  |  |  |
| CC1(C)CO[C@@H](CC(=O)O)CN1 | inactive |  | inactive | inactive | inactive | inactive | inactive | inactive | inactive | inactive | inactive | inactive | inactive | inactive | inactive | inactive |  |  |  |  |
| O=C(CCCN1CCC(O)(c2cccc(C(F)(F)F)c2)CC1)c1ccc(F)cc1 | inactive | 10.6 µM (active) | 11.9 µM (active) | inactive |  |  |  | inactive |  | inactive |  |  |  |  |  |  |  |  |  |  |
| C=C(C)CS(=O)(=O)O | inactive |  | inactive | inactive | inactive | inactive | inactive | inactive | inactive | inactive | inactive | inactive | inactive |  | inactive | inactive |  |  | inactive | inactive |
| CCCN1CCCC[C@H]1C(=O)Nc1c(C)cccc1C | inactive |  | inactive | inactive | inactive | inactive | inactive | inactive | inactive | inactive |  |  |  |  | inactive | inactive |  |  |  |  |
| CCOC(=O)CCC(C)=O | inactive |  | inactive | inactive | inactive | inactive | inactive | inactive | inactive | inactive | inactive | inactive |  | inactive | inactive | inactive |  |  |  |  |
| O=Cc1cccc([N+](=O)[O-])c1 | inactive |  | inactive | inactive | inactive | inactive | inactive |  | inactive | inactive | inactive | inactive | inactive |  | inactive | inactive |  |  |  |  |
| CC(=O)OCC(=O)[C@@]1(O)CCC2C3CCC4=CC(=O)CC[C@]4(C)C3[C@@H](O)C[C@@]21C (some centres not stated) | inactive |  | inactive | inactive | inactive | inactive | inactive | inactive | inactive | inactive |  |  |  |  | inactive | inactive |  |  |  |  |
